Results from PubChem BioAssay (NCATS).
Results filed as inconclusive are left out. Activity calls are given as the source filed them. The call rests on the fitted dose curve; in most records, active means well fitted inhibition curve with a large enough effect; inconclusive means small, poorly fitted or top-dose-only effect; inactive means flat fitted curve, though single readings scatter.

Molecular target: Tyrosyl-DNA phosphodiesterase 1 (Homo sapiens) (UniProt Q9NUW8)
Assay: Confirmation Assay for Inhibitors of Tyrosyl-DNA Phosphodiesterase (TDP1) (AID 489007); further: nearly all actives have a fitted effect of over 40% in size
Conditions: recombinant human TDP1 enzymatic activity, dose-response
Outline: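 AlphaScreen assay of tyrosine-FITC cleavage from a biotinylated DNA substrate (15 nM) by E. coli-expressed human Tdp1 (1 nM). Sequence: compound preincubation 15 min, reaction 5 min, bead detection 10 min, all at room temperature. No-enzyme wells give maximum signal.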
Potency means the concentration at half of the fitted maximal effect.

Sequence of Tyrosyl-DNA phosphodiesterase 1 (Homo sapiens) (Q9NUW8 whole entry, looked up): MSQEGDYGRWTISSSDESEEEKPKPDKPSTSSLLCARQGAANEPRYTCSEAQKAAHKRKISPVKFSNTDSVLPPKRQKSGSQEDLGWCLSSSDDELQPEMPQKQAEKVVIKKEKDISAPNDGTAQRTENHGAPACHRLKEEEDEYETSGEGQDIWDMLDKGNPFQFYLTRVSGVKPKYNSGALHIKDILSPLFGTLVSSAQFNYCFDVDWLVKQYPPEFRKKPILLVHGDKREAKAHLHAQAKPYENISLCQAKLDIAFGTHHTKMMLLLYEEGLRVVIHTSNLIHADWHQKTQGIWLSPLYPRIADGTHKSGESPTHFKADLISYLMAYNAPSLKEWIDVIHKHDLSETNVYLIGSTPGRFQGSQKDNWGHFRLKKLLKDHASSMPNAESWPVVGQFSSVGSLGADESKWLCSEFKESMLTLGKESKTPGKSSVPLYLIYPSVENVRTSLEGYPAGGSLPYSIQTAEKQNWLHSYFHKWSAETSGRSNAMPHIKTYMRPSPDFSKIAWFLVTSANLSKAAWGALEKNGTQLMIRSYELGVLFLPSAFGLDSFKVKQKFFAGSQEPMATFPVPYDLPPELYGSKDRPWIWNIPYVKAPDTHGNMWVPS

Potency, active:
COc1ccc(CCN2C(=O)C3C4CC(C5C(C(N)=O)=NOC45)C3C2=O)cc1OC (centres undefined) 112 µM
O=C(O)C1C2C=CC3(O2)C1C(=O)N1c2ccccc2C2OCCC2C13 (centres undefined) 35.5 µM
O=C1CCCC(O)=C1N=Nc1ccc(C(=O)O)cc1 1.41 µM
Cc1nc(S/C(=C\c2ccc(-c3ccc(C(=O)O)c(Cl)c3)o2)C(=O)O)n[nH]1 3.55 µM
O=C(O)c1cccc(-n2cccc2/C=C2/NC(=O)N(c3ccc(Cl)cc3)C2=O)c1 1.62 µM
O=C(CSc1nnc(SCc2ccccc2)s1)N/N=C/c1c[nH]c2ccccc12 4.47 µM
Cc1ccc(CN2C(=O)N/C(=C/c3ccc(-c4ccc(C(=O)O)cc4)o3)C2=O)cc1 12.6 µM
COc1ccc(/C=N/N=C2/NC(=O)C(CC(=O)O)S2)cc1OCc1ccc(Cl)cc1Cl (centres undefined) 39.8 µM
O=C(O)c1cccc(-n2cccc2/C=C2/NC(=O)N(Cc3ccccc3F)C2=O)c1 8.91 µM
Cc1nn(Cc2ccc(F)cc2)c(C)c1NC(=O)c1cc2ncc(Br)cn2n1 44.7 µM
COc1ccc(-n2cccc2/C=C2\C(=N)N3N=C(c4ccco4)SC3=NC2=O)cc1 14.1 µM
O=C(CSc1nccc(=O)[nH]1)NCc1ccco1 31.6 µM
O=C(COC(=O)c1cc2c(s1)CCC2)Nc1ccc(F)cc1 12.6 µM
Cc1ccc(CNC(=O)CCS(=O)(=O)c2ccc(Br)cc2)cc1 12.6 µM
O=C(CSc1nnc(SCc2ccc(Cl)cc2)s1)N/N=C/c1c[nH]c2ccccc12 5.01 µM
O=C(O)C1C2C=CC(CC2)C1C(=O)O (centres undefined) 7.94 µM
CC(=C/C(=O)O)/C=C/c1ccc(Cl)o1 39.8 µM
Cc1ccccc1NC(=O)CN1C(=O)S/C(=C\c2cccn2-c2cccc(C(=O)O)c2)C1=O 14.1 µM
O=C(O)c1ccc(/C=C/c2nc3sc4c(c3c(=O)[nH]2)CCC4)cc1 112 µM
Cc1ccc2cc(C)c3nnc(SCC(=O)NCc4ccco4)n3c2c1 35.5 µM
Cc1ccc(S(=O)(=O)N2CC=C(C(=O)NCc3ccc(F)cc3)CC2)cc1 28.2 µM
Cc1cc(C=O)c(C)n1-c1cccc(C(=O)O)c1 7.94 µM
O=C(COc1ccc2oc(-c3ccccc3)cc(=O)c2c1)NCc1ccco1 44.7 µM
O=C(O)c1ccc2ncsc2c1 39.8 µM
O=C(Nc1cc2c(oc1=O)CCCC2=O)c1ccc(Cl)cc1 31.6 µM
O=S(=O)(O)c1ccc2c(c1)-c1nc-2nc2[nH]c(nc3nc(nc4[nH]c(n1)c1ccc(S(=O)(=O)O)cc41)-c1ccc(S(=O)(=O)O)cc1-3)c1ccc(S(=O)(=O)O)cc21 0.0282 µM
O=C(N/N=C/c1ccc2c(c1)OCO2)c1cc2ccccc2o1 12.6 µM
O=C(COc1ccc2oc(-c3ccco3)cc(=O)c2c1)N1CCCCC1 79.4 µM
O=C(NC1CC1)c1cc(-c2ccco2)nc2ccccc12 3.55 µM
CC1(C)OC(=O)C(=Cc2ccc(-c3ccc(Cl)c(C(=O)O)c3)o2)C(=O)O1 14.1 µM
CN(C)/C=C/C=C1C(=O)CCCC1=O 89.1 µM
O=c1cc(CCl)nc2sc3ccccc3n12 14.1 µM
CSc1ccccc1NC(=O)c1noc2c1CCC2 126 µM
Cc1cc(N2C(=O)C3C4C=CC(C4)C3C2=O)ccc1NC(=O)c1cccs1 (centres undefined) 70.8 µM
O=C(O)c1ccc(CSc2n[nH]c(-c3ccco3)n2)cc1 39.8 µM
CCCCC(=O)Nc1ccc(C(=O)NNC(=O)CCc2ccccc2)cc1 100 µM
O=C1C2C3C=CC(C3)C2C(=O)N1c1ncn[nH]1 (centres undefined) 31.6 µM
CCc1oc(C(=O)O)cc1COC 31.6 µM
NC(=O)COC(=O)c1ccc(S(=O)(=O)NCc2ccco2)cc1 126 µM
